Measured values published in PubChem BioAssay AID1347418 (Sanford-Burnham Center for Chemical Genomics, 2020).
In all, about 1,300 compounds went through this assay and about 750 (58%) were called active. The list shows a part of the results. Values without a mark were called inactive.

These molecules were tested against Sulfhydryl oxidase 1 (Homo sapiens) (UniProt O00391) (assay: inhibition of human sulfhydryl oxidase QSOX1 – biochemical, ROS-Glo H2O2 luminescence, HTS, primary screen (AID 1347418)). Conditions: recombinant QSOX1, ROS-Glo H2O2 luminescence; at 12.5 µM; hits give high values; active = any value above zero.
Sulfhydryl oxidase 1 (Homo sapiens), sequence (O00391 whole entry, looked up): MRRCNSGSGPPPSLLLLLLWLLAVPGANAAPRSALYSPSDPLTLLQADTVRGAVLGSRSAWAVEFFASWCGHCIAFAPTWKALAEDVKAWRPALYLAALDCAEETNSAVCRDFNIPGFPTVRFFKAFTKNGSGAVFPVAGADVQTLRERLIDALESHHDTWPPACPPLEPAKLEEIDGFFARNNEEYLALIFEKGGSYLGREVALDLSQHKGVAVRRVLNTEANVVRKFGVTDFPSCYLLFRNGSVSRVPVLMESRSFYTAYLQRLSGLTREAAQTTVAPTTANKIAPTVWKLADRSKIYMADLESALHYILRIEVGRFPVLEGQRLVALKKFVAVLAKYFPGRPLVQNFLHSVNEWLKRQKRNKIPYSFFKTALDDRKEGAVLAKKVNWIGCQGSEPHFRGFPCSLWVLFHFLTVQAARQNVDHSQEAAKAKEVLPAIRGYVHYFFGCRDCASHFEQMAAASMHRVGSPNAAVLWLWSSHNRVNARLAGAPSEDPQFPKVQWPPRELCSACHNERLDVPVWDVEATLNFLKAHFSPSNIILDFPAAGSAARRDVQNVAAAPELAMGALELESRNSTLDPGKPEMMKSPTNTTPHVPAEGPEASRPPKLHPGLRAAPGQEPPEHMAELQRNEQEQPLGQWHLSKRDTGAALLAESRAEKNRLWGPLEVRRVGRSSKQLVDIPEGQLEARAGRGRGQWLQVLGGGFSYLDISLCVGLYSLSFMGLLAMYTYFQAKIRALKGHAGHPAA
Work on COc1ccc(/C=C2\COc3ccc(C)cc3C2=O)cc1O yielded an inhibition of -1.7%. Cc1cn([C@H]2C[C@@H](N=[N+]=[N-])[C@@H](CO)O2)c(=O)[nH]c1=O was tested, and the inhibition was 1.9% (active). For C=CCc1ccccc1OCC(O)CNC(C)C (stereo not drawn), the inhibition was 6.4% (active). For C[C@]12CCC(=O)C=C1CC[C@@H]1[C@@H]2CC[C@@]2(C)[C@H]1CC[C@]2(O)C(=O)CO, the inhibition was 1.9% (active). For Cc1cc2c(cc1Cl)N(C(=O)Nc1ccc(Oc3cccnc3C)nc1)CC2, the inhibition was 1.2% (active). COc1ccc(CCN(C)CCc2ccc(OC)c(OC)c2)cc1OC was tested, and the inhibition was -0.5%. CC(C)(Sc1ccc(CCN(CCCCC2CCCCC2)C(=O)NC2CCCCC2)cc1)C(=O)O was tested, and the inhibition was 0.8% (active). With CN1CCN(CCCN2c3ccccc3Sc3ccc(Cl)cc32)CC1 the inhibition was 46.5% (active). With CCC(NC(C)C)C(O)c1ccc(O)c(O)c1 (stereo not drawn) the inhibition was 6.4% (active). Cc1nc2sccn2c(=O)c1CCN1CCC(=C(c2ccc(F)cc2)c2ccc(F)cc2)CC1 was tested, and the inhibition was 1.1% (active). With C=C1C[C@@]23CC[C@H]4[C@@](C)(CCC[C@@]4(C)C(=O)OC4OC(CO)C(O)C(O)C4O)[C@@H]2CCC1(OC1OC(CO)C(O)C(O)C1OC1OC(CO)C(O)C(O)C1O)C3 (stereo partly drawn) the inhibition was 5.4% (active). For OCc1cc(C(O)CNCCCCCCOCCCCc2ccccc2)ccc1O (stereo not drawn), the inhibition was 12.5% (active). Molecule Cc1[nH]c(=O)c(C#N)cc1-c1ccncc1 has an inhibition of -3.2%. With O=C(/C=C/c1ccc(O)c(O)c1)OCCc1ccccc1 the inhibition was 19.7% (active). For O=C(O)[C@H]1NCCC[C@H]1C(=O)O, the inhibition was -0.4%. CC(=O)Oc1ccccc1C(=O)O was tested, and the inhibition was 0.3% (active). With CN(C)CCCC1(c2ccc(F)cc2)OCc2cc(C#N)ccc21 (stereo not drawn) the inhibition was -4.9%. CCc1ccc2c(-c3cccc(Cl)c3)nc(=O)n(CC)c2n1 showed an inhibition of -0.7%. NC(=O)c1cccc(N)c1 was tested, and the inhibition was 2.2% (active). With CC(CN(C)C)CN1c2ccccc2CCc2ccccc21 (stereo not drawn) the inhibition was 2% (active). Fc1ccc([C@@H]2CCNC[C@H]2COc2ccc3c(c2)OCO3)cc1 showed an inhibition of -0.5%. CC1=C(C(=O)O)N2C(=O)[C@@H](NC(=O)C(N)C3=CCC=CC3)[C@H]2SC1 (stereo partly drawn) gave an inhibition of -1.3%. In the case of C=CCN1CCc2c(cc(O)c(O)c2Br)[C@@H](c2ccccc2)C1, the inhibition is reported as 26.8% (active). COc1cc([C@@H]2c3cc4c(cc3[C@@H](O[C@@H]3O[C@@H]5CO[C@@H](C)O[C@H]5[C@H](O)[C@H]3O)[C@H]3COC(=O)[C@H]23)OCO4)cc(OC)c1O was tested, and the inhibition was 0%. For CN(C)CC/C=C1\c2ccccc2COc2ccccc21, the inhibition was -3.1%. For CNCC[C@H](Oc1ccc(C(F)(F)F)cc1)c1ccccc1, the inhibition was 11.2% (active). Work on NC(=O)N1c2ccccc2C=Cc2ccccc21 yielded an inhibition of -1.4%. Work on COc1ccc2c(c1)c(CC(=O)O)c(C)n2Cc1ccc(Cl)cc1 yielded an inhibition of -5.1%. With Nc1nc(OCc2ccccc2)c2[nH]cnc2n1 the inhibition was 2% (active). O=C1O/C(=C/Br)CCC1c1cccc2ccccc12 (stereo not drawn) was tested, and the inhibition was 2.5% (active). With O=c1cc(N2CCOCC2)oc2c(-c3ccccc3)cccc12 the inhibition was -2.2%. For CNCC(O)c1ccc(O)c(O)c1 (stereo not drawn), the inhibition was 2.8% (active). Clc1ccc2nsnc2c1NC1=NCCN1 was tested, and the inhibition was 1.5% (active). For Nc1ncnc2c1c(-c1ccc(Oc3ccccc3)cc1)cn2C1CCCC1, the inhibition was -2.9%. In the case of Nn1nnc2ccccc21, the inhibition is reported as 0.7% (active). Work on CCN(CC)CCCC(C)Nc1ccnc2cc(Cl)ccc12 (stereo not drawn) yielded an inhibition of -4.9%. Molecule Clc1nccc2c1ccc1ccccc12 has an inhibition of -1.8%. For O=P(O)(O)C(Cl)(Cl)P(=O)(O)O, the inhibition was 5.2% (active). In the case of Cc1oncc1C(=O)Nc1ccc(C(F)(F)F)cc1, the inhibition is reported as 6.7% (active). CC(=O)OCC1=C(C(=O)O)N2C(=O)[C@@H](NC(=O)Cc3cccs3)[C@H]2SC1 was tested, and the inhibition was 1% (active). For CCCCCCCCCCC/C=C\C(C)(C)/C=C\CCCC(=O)O, the inhibition was 9.1% (active). In the case of NC[C@H]1O[C@@H](n2cnc3c(N)ncnc32)[C@H](O)[C@@H]1O, the inhibition is reported as -4.6%. In the case of CN1C2CCC1CC(OC(=O)C(O)c1ccccc1)C2 (stereo not drawn), the inhibition is reported as -5.9%. CN(C)CCCN1c2ccccc2Sc2ccccc21 was tested, and the inhibition was 46.3% (active). For CN1C(C(=O)Nc2ccccn2)=C(O)c2ccccc2S1(=O)=O, the inhibition was -4.7%. In the case of CNC(=O)[C@H]1O[C@@H](n2cnc3c(NCc4ccc(N)cc4)ncnc32)C(O)[C@H]1O (stereo partly drawn), the inhibition is reported as 6% (active). CCCN(CCC)C(=O)C(CCC(=O)O)NC(=O)c1ccccc1 (stereo not drawn) gave an inhibition of -6.3%. For CSc1nc(N)c2ncn([C@@H]3O[C+](COP(=O)([O-])OP(=O)(O)O)[C@H](O)C3O)c2n1 (stereo partly drawn), the inhibition was 0.7% (active). For COCC(=O)O[C@]1(CCN(C)CCCc2nc3ccccc3[nH]2)CCc2cc(F)ccc2[C@@H]1C(C)C, the inhibition was -5.7%. Cc1ccc(O)c(N=Nc2ccccc2)n1 was tested, and the inhibition was 67.9% (active). O=Nc1ccc2oc(=O)ccc2c1 was tested, and the inhibition was 16.8% (active). CCCCCCCCCC(=O)NC(CN1CCOCC1)[C@H](O)c1ccccc1 (stereo partly drawn) was tested, and the inhibition was 4.7% (active). CC(C)c1ccc2c(c1)c(SC(C)(C)C)c(CC(C)(C)C(=O)O)n2Cc1ccc(Cl)cc1 was tested, and the inhibition was 8.9% (active). In the case of CCCn1c(=O)c2[nH]c(C3CCCC3)nc2n(CCC)c1=O, the inhibition is reported as 2.3% (active). In the case of CC/C(=C(\c1ccccc1)c1ccc(OCCN(C)C)cc1)c1ccccc1, the inhibition is reported as 2.2% (active). O=c1cc(O)cc(/C=C/c2ccc(O)c(O)c2)o1 was tested, and the inhibition was 30.2% (active). For CCCCCC(O)CCCC(=O)O (stereo not drawn), the inhibition was 1.1% (active). With CC(=O)N[C@H]1[C@H]([C@H](O)[C@H](O)CO)OC(C(=O)O)=C[C@@H]1O the inhibition was 10.4% (active). With CCOC(=O)C1=C(C)NC(C)=C(C(=O)OC)C1c1cccc([N+](=O)[O-])c1 (stereo not drawn) the inhibition was 1% (active). Molecule COc1ccc(CCN(C)CCCC(C#N)(c2ccc(OC)c(OC)c2)C(C)C)cc1OC (stereo not drawn) has an inhibition of -2.4%. In the case of CC12C(=O)OC(=O)C1(C)C1CCC2O1 (stereo not drawn), the inhibition is reported as -4%. In the case of CC(C)C[C@H]1C(=O)N2CCC[C@H]2[C@]2(O)O[C@](NC(=O)[C@@H]3C=C4c5cccc6[nH]c(Br)c(c56)C[C@H]4N(C)C3)(C(C)C)C(=O)N12, the inhibition is reported as 4% (active). Cn1c(=O)c2[nH]c(-c3ccccc3)nc2n(C)c1=O gave an inhibition of -2.7%.
